According to PubChem BioAssay AID618 (Sanford-Burnham Center for Chemical Genomics, 2007):
Among all 87,000 compounds or so, about 540 (0.62%) were called active. No rule for the calls is given here. The list comes from a sample in which actives are over-represented; it also holds similar structures and randomly drawn compounds. Results with a measured potency or affinity are listed apart.

assay: MT1-MMP gene expression reporter suppression – cell-based, luciferase reporter, luminescence (AID 618); details: MT1-MMP promoter luciferase reporter cells;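 also: actives suppress MT1-MMP promoter-driven transcription so potencies describe inhibitors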

Row | SMILES | outcome
1 | COC(=O)CCS(=O)(=O)c1nc(-c2ccccc2)cc(C(F)(F)F)n1 | inactive
2 | O=C(Cn1c(NCCO)nc2ccccc21)c1cccs1 | inactive
3 | CCC(=O)Nc1ccc(NC(=O)c2ccccn2)cn1 | inactive
4 | CCN1CCN(C(=O)c2cc3c(=O)oc4ccc(C)cc4c3s2)CC1 | inactive
5 | CC(=O)N1CCN(CCN=CC2=C(O)CC(c3ccc(Cl)cc3)CC2=O)CC1 (stereo not given) | inactive
6 | CCOC(=O)c1ccc2nc3c(cc2c1)CCS3 | inactive
7 | Cc1ccc(NC(=O)CSc2nnc(Cn3cnc4ccccc43)o2)c(C)c1 | inactive
8 | O=C(NCc1cccs1)c1cc(-c2cccc(Cl)c2)on1 | inactive
9 | CC(C)(C)NC(=O)CC(c1ccccc1)c1ccccc1O (stereo not given) | inactive
10 | Oc1c(CN2CCOCC2)cc(COCc2ccccc2)c2cccnc12 | inactive
11 | COc1ncnc2sc(-c3ccccc3)cc12 | inactive
12 | CC(C)NC(=O)c1ccccc1NC(=O)CN(c1ccc2c(c1)OCO2)S(C)(=O)=O | inactive
13 | CCOc1nc(NCCc2ccc(OC)c(OC)c2)nc(N2CCN(c3ccc(OC)cc3)CC2)n1 | inactive
14 | N#Cc1cc(N)c(Nc2ccccc2)cc1C#N | inactive
15 | COc1ccc(NC(=O)CN(C2CCCCC2)S(C)(=O)=O)cc1OC | inactive
16 | CCN(CC)CC(=O)c1c[nH]c2ccccc12 | inactive
17 | CCC1=Nc2cc(C(=O)NCCCOC(C)C)ccc2Sc2ccccc21 | inactive
18 | CCOC(=O)c1cc(-c2ccccc2)n(CC(=O)N2CCCC2)c1C | inactive
19 | CC1CCN(S(=O)(=O)c2ccc3c(c2)C(=NO)c2cc(S(=O)(=O)N4CCC(C)CC4)ccc2-3)CC1 | inactive
20 | CC(=NCCCn1ccnc1)C1=C(O)c2ccccc2C1=O | inactive
21 | c1cc2c(cc1C1CCCCC1)c1c3n2CCCNC3CCC1 (stereo not given) | active
22 | O=C(Nc1ccc2c(c1)OCO2)c1cncc(Br)c1 | inactive
23 | CCOc1ccccc1NC(=O)C1CCCN(C(=O)NCc2ccccc2)C1 (stereo not given) | inactive
24 | Cc1ccc(-c2nc(CS(=O)(=O)CC(=O)NC3CCCCC3C)c(C)o2)cc1 (stereo not given) | inactive
25 | CSc1nnc(-c2ccc(S(=O)(=O)N3CCOCC3)cc2)n1CC1CCCO1 (stereo not given) | inactive

Row | SMILES | outcome
26 | CC(=O)c1ccc(N=Cc2c(O)n(-c3cc(Cl)ccc3N3CCOCC3)c(=O)c3ccccc23)cc1 | inactive
27 | COc1ccc(NC(=O)c2cc(CN3C(=O)c4ccccc4C3=O)ccc2OC)cn1 | inactive
28 | Cn1ccnc1SCc1cn2ccccc2n1 | inactive
29 | CCCCCn1c(=O)[nH]c2cc(C(=O)O)ccc2c1=O | inactive
30 | COc1ccc(-c2cn3cc(C)ccc3n2)cc1OC | inactive
31 | O=C(c1ccc(F)cc1)C(CN1CCOCC1)c1ccccc1 (stereo not given) | active
32 | Cc1ccc(NC(=O)c2ccc(N3C(=O)C4CC=C(Cl)CC4C3=O)cc2)cc1 (stereo not given) | inactive
33 | Cc1ccc(C(=O)c2c(C)oc3c2C(=O)C(=O)c2ccccc2-3)cc1 | inactive
34 | C/C=C/c1ccc(OCCCNC)c(OC)c1 | inactive
35 | CCOc1ccccc1C(=O)N1CCN(c2cccc(Cl)c2)CC1 | active
36 | COc1ccc(CCn2c(-n3nc(C)cc3C)nc3c2c(=O)[nH]c(=O)n3C)cc1 | active
37 | Cc1nc2ccc3nc(NC(=O)c4ccc5c(c4)OCCO5)sc3c2s1 | inactive
38 | CC(=O)N(C(C)=O)C1=C(C#N)C2(CCCCC2)Cc2ccccc21 | inactive
39 | CCOC(=O)c1sc2nc3c(cc2c1N)COC(C)(CC)C3 (stereo not given) | inactive
40 | O=C(CCSCCc1ccccn1)Nc1ccc(Br)cn1 | inactive
41 | O=C(Nc1ccc(-c2nc3cc(Cl)ccc3o2)cc1)C1CCCO1 (stereo not given) | inactive
42 | O=C1CC(C(=O)Nc2cccc3ccccc23)C2(CCCC2)O1 (stereo not given) | inactive
43 | CCc1cc(=O)oc2cc(OCC(=O)N3CCc4ccccc43)ccc12 | inactive
44 | COc1ccc(-n2c(Cc3cccn3C)nnc2SCC(=O)Nc2cccc(NC(C)=O)c2)cc1 | inactive
45 | CCSc1nc(N)c(C#N)c(-c2ccco2)c1C#N | inactive
46 | Cc1ccc2oc(-c3cccc(NC(=O)C4CCCO4)c3)nc2c1 (stereo not given) | inactive
47 | CN(C)c1ncc(C2=C(Cl)C(=O)C(N3CCCC3)=C(Cl)C2=O)s1 | inactive
48 | COc1ccc(C(=O)N2CCN(c3cccc(Cl)c3)CC2)c(OC)c1 | inactive
49 | c1ccc(Sc2ncnc3c2oc2ccccc23)cc1 | inactive
50 | CCc1nnc(NC(=O)CSc2nccn2-c2cccc(C)c2C)s1 | inactive

Row | SMILES | outcome
51 | CCOc1ccc(S(=O)(=O)NCCC2=CCCCC2)c2ccccc12 | inactive
52 | O=C(O)CCCc1nc(-c2ccccc2)no1 | inactive
53 | O=C(NCc1ccncc1)Nc1ccc(Cl)cc1Cl | inactive
54 | CCOc1ccc(C2C(C(=O)c3cccs3)=C(O)C(=O)N2CCCn2ccnc2)cc1 (stereo not given) | inactive
55 | Cc1csc(-c2coc3cc(O)cc(C)c3c2=O)n1 | inactive
56 | Cc1ccc(O)c(N=CC2=C(O)c3ccccc3C2=O)c1 | inactive
57 | COC(=O)c1ccc(Oc2cc(C)nc(SC)n2)cc1 | inactive
58 | COc1ccc(CCNC(=O)Cn2cnc3c(nnn3Cc3ccccc3F)c2=O)cc1OC | inactive
59 | O=C(CCCSc1nnc(-c2cccs2)n1CC1CCCO1)c1ccccc1 (stereo not given) | inactive
60 | CCCCN1Cc2cc(C(=O)c3cc(F)ccc3O)cnc2NC1=O | inactive
61 | O=C(CCC1CCCC1)Nc1ccc(OCC(=O)N2CCOCC2)cc1 | inactive
62 | CCc1nn2cc(-c3ccccc3)nc2s1 | active
63 | COc1ccc(-c2nc(-c3ccccc3)c(-c3cc([N+](=O)[O-])ccc3C)[nH]2)cc1O | inactive
64 | O=C(Cn1cc2c(n1)CCCCC2)NC1CCCCCC1 | inactive
65 | O=C(CN1CCN(c2ccccn2)CC1)N1c2ccccc2Sc2ccc(C(F)(F)F)cc21 | inactive
66 | CC(C)Oc1ccc(C2c3c(oc4ccccc4c3=O)C(=O)N2CCCN2CCOCC2)cc1 (stereo not given) | inactive
67 | COc1ccc(CC(=O)N2CCC(Nc3nc4ccccc4n3Cc3ccc(F)cc3)CC2)cc1 | inactive
68 | CCCNc1ncnc2c1cnn2-c1ccc(OC)cc1 | inactive
69 | Nc1ccc(Oc2ccc([N+](=O)[O-])cc2[N+](=O)[O-])cc1 | inactive
70 | CCCCC(=O)c1ccc(O)cc1O | inactive
71 | O=C(COc1ccccc1Cl)Nc1ccc(Cl)cn1 | inactive
72 | Nc1cc(N)cc(-c2nc3ccccc3o2)c1 | inactive
73 | O=C(CSc1nc2ccsc2c(=O)n1NC(=O)c1ccccc1)NCc1ccco1 | inactive
74 | COc1ccccc1/C=N/NC(=O)C1=NNC(c2ccccc2)(c2ccccc2)C1 | inactive
75 | O=c1c2ccccc2cnn1-c1nc2ccccc2s1 | active
